Experimental data from PubChem BioAssay.
Where “and” joins values, the source holds several entries; their conditions need not be identical. Equal entries are not always repeated. Inconclusive results are not listed. For part of these data: Entries with a potency or affinity are not part of this list. Calls of active or inactive are those of the source. Unless noted, no rule for the calls is given here.

Columns and labels:
[1] = blockers of polyQ-driven CASP3 activation – cell-based (AID 1583); settings: polyglutamine-induced caspase-3 activation, cell assay; stronger effect = higher value;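 tested at 10 µM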
[2] = yeast 75Q aggregation reduction – 75Q-TubU reporter (AID 1593); settings: Yeast 75Q polyglutamine aggregation reporter
[3] = restoration of touch response, mutant HTT neurons – whole organism, C. elegans mechanosensory neurons, N-terminal huntingtin (AID 1599); settings: C. elegans polyQ-huntingtin mechanosensory neurons, stronger effect = higher value
[4] = blockers of cytochrome c efflux from mitochondria – biochemical, purified mitochondria (AID 1603); settings: stronger effect = lower value;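 also: mouse liver mitochondria challenged with calcium chloride; signal normalized to the plate average as 100%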
[5] = polyglutamine aggregate formation blockers (AID 1604); settings: polyglutamine-induced protein aggregation inhibition assay; stronger effect = higher value; tested at 2.5 µM
[6] = glutamate transport activators, MN-1 cells, MN-1 cell line (AID 1612); settings: MN-1 motor neuron cells, stronger effect = higher value;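 also: tested at 1 µM final; 0% = mean of DMSO vehicle wells on each plate; positive means more glutamate uptake than control and negative means less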
[7] = GFP-Q80 aggregate reduction, neuronal-like cells, cell-based, NGF-treated PC12, GFPQ80 (AID 1614); settings: PC12 NGF-treated GFP-polyQ80 inclusion reduction;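 also: lower means fewer inclusions and 0 means no inclusions at all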
[8] = 75Q-TubH aggregate inhibition, S. cerevisiae, yeast (AID 1616); settings: S. cerevisiae 75Q-TubH polyglutamine aggregation suppression; stronger effect = higher value
[9] = P. berghei load reduction in hepatocytes – cell-based, HepG2, luciferase luminescence, HepG2 viability, primary screen (AID 624349; in the data active = parasite load remaining mostly below about 12%, no sharp cut-off; inactive = mostly above about 10%;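 also: 100% = mean of DMSO negative control wells on the same plate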); settings: P. berghei liver stage in HepG2, luciferase luminescence, concentration not given here; parasite load remaining: stronger effect = lower value; viability: measured here: HepG2 viability without parasites
[10] = EMT-state selective cytotoxicity in co-culture – imaging, PC-3E GFP, TEM4-18 mCherry, primary screen (AID 1345086;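 active = compounds killing one labelled cell type while sparing the other, by normalised counts and ratio limits, not self-fluorescent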;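 as to all read-outs here: cells exposed to compound for 72 h before imaging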;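 as to red/green cell ratio (normalised): normalised mesenchymal count divided by normalised epithelial count so high means epithelial killing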); settings: PC-3E GFP / TEM4-18 mCherry co-culture, imaging cell counts, at 1 µM; for red/green cell ratio (normalised): actives lie on both sides
[11] = tested on: Aerobactin synthetase IucA (Klebsiella pneumoniae hvKP1); test: IucA enzyme inhibition, primary screen, biochemical, Spectrum library (AID 1346200); settings: malachite green pyrophosphate, A620, at 8 µM, stronger effect = lower value;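 also: 100% = wells without compound and 0% = wells lacking enzyme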
[12] = viability loss with induced miR-34 in A549 – imaging, A549 dox-inducible miR-34, nuclei and caspase counts, primary screen (AID 1347080;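 active = compounds whose cell count with miR-34 switched on is under 0.7 times the count with it off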); settings: A549 miR-34 inducible, Hoechst nuclei count, 48 h
[13] = target: ATP-dependent translocase ABCB1 (Homo sapiens) (UniProt P08183); test: P-glycoprotein substrate transport blockade – cell-based (AID 377; in the data active = fluorescence slope change above about 50%); settings: MDR1-expressing cells, fluorescent substrate accumulation slope; stronger effect = higher value; concentration not given here
Chain of ATP-dependent translocase ABCB1 (Homo sapiens) (P08183 whole entry, looked up): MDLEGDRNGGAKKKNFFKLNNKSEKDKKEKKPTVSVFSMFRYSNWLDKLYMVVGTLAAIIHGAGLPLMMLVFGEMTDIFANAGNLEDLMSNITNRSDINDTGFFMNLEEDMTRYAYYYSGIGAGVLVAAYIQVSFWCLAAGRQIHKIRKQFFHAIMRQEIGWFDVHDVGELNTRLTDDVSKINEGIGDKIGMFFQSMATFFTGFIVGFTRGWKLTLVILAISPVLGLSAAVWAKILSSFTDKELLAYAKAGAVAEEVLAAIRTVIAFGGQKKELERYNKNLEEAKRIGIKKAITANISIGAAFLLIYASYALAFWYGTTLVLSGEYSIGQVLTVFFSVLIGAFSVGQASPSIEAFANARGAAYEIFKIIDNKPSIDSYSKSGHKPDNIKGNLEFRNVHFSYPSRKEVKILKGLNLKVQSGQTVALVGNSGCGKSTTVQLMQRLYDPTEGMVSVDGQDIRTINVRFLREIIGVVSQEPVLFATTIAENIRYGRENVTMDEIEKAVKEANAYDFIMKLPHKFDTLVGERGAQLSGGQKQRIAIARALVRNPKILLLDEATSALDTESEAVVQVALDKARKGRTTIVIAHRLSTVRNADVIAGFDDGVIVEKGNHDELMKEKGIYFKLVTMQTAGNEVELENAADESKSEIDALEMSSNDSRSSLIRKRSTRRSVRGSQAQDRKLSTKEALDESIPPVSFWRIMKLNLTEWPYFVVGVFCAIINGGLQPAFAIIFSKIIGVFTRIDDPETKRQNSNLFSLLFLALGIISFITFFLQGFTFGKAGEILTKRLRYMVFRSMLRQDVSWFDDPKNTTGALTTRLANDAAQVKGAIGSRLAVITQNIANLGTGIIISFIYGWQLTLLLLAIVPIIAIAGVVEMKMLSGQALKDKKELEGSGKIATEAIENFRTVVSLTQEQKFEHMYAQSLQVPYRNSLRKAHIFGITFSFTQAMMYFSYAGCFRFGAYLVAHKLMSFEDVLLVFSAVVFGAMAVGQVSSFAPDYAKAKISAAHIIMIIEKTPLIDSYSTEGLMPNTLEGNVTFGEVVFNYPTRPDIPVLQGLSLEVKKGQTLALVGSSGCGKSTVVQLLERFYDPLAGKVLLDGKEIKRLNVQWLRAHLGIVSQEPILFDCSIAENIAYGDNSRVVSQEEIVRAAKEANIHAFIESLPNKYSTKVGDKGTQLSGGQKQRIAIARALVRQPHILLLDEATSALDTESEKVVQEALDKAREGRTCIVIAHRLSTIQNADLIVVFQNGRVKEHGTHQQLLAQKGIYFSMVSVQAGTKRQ

[14] = compounds altering circadian rhythm period length – cell-based, LOPAC library, luminescence reporter (AID 2774); settings: circadian reporter cells, at 7 µM, actives lie on both sides;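 also: values are relative to mean of DMSO wells on each plate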
[15] = compounds altering viability of human ES cells (AID 493140); settings: human embryonic stem cell survival screen; stronger effect = higher value;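 also: cells exposed to compounds for four days before counting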
[16] = tested on: Hepatitis C virus NS3 helicase; test: blockers of NS3h binding to ssDNA – biochemical, fluorescence polarization, LOPAC1280 library, primary screen (AID 687035; in the data active = inhibition above about 37%); settings: Purified HCV NS3 helicase, Cy5-dT15 ssDNA binding fluorescence polarization; stronger effect = higher value; concentration not given here
[17] = compounds altering Cy5-DNA-NS3h complex signal – biochemical, LOPAC1280, artefact control for HCV NS3 helicase inhibitor project (AID 687037); settings: Cy5-DNA-NS3h complex fluorescence interference counterscreen
[18] = tested on: Aerobactin synthetase IucA (Klebsiella pneumoniae, hypervirulent); test: biochemical IucA inhibition screen of LOPAC library by absorbance (AID 1346212); settings: IucA enzyme assay, absorbance (OD) readout; stronger effect = lower value; concentration not given here;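 also: 100% = no compound wells and 0% = no enzyme wells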
[19] = blockers of cellular phospholipid synthesis – cell-based, LOPAC library, screen 4, primary screen (AID 1347384); settings: animal cells, phospholipid biosynthesis inhibition screen; at 10 µM
[20] = MELAS cybrid and Rieske KO viability enhancers – cell-based, MELAS cybrids, Rieske KO mouse fibroblasts, CellTiter-Glo, primary screen (AID 1508586;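 active = mean z-score across replicates of 1.96 or higher in either the MELAS or the Rieske mutant cell line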;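 also: z relative to plate mean and SD of compound and empty wells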); settings: low glucose
[21] = galactose survival enhancers in mitochondrial complex I cybrids – cell-based, galactose medium, ATP luminescence, primary screen (AID 1645843;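 active = z-score of at least 1.8 in each of two replicates, scored against plate mean and spread of sample wells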;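 also: positive z means more ATP and so rescue of galactose-driven cybrid death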); settings: complex I mutant cybrid cells, 72 h, stronger effect = higher value
[22] = target: NAD(+) hydrolase SARM1 (Homo sapiens) (UniProt Q6SZW1); test: blocking NAD cleavage by SARM1 SAM-TIR – cell lysate, NAD-Glo luminescence (AID 1508614;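 active = compound whose remaining NAD level is above about 45 nM, limit read from the data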;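 also: higher remaining NAD means stronger inhibition of SARM1 NADase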); settings: SAM-TIR HEK293T lysate NADase, at 1 µM, stronger effect = higher value
Chain of NAD(+) hydrolase SARM1 (Homo sapiens) (Q6SZW1 whole entry, looked up, the tested form may be a part): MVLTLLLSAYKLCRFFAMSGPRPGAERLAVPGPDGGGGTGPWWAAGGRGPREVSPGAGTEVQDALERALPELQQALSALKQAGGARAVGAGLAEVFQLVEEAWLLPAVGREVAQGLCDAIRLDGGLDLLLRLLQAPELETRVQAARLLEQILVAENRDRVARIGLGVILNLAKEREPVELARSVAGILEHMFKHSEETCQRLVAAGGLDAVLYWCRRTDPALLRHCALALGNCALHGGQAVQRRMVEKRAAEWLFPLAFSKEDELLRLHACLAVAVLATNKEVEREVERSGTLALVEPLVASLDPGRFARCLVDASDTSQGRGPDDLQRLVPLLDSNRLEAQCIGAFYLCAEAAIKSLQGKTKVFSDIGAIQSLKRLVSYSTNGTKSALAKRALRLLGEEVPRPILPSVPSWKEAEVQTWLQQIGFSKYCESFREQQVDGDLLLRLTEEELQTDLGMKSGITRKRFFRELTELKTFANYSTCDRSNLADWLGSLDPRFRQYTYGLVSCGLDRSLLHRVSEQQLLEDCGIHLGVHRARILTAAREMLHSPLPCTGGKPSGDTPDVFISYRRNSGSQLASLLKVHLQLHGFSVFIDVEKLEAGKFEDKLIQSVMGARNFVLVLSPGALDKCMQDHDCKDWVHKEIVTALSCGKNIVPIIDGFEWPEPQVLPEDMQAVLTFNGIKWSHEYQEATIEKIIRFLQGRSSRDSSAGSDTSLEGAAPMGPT

[23] = target: Mitogen-activated protein kinase 7 (Homo sapiens) (UniProt Q13164); test: Gal4-ERK5 driven luciferase induction – cell-based, HTS, primary screen (AID 1508626;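 active = luciferase signal above three times the same-plate solvent-only control wells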;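 also: luciferase driven by Gal4-ERK5 fusion binding five Gal4 sites before minimal TATA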); settings: HeLa Gal4-ERK5 transactivation, 18 h, at 5 µM, stronger effect = higher value
Chain of Mitogen-activated protein kinase 7 (Homo sapiens) (Q13164 whole entry, looked up, the tested form may be a part): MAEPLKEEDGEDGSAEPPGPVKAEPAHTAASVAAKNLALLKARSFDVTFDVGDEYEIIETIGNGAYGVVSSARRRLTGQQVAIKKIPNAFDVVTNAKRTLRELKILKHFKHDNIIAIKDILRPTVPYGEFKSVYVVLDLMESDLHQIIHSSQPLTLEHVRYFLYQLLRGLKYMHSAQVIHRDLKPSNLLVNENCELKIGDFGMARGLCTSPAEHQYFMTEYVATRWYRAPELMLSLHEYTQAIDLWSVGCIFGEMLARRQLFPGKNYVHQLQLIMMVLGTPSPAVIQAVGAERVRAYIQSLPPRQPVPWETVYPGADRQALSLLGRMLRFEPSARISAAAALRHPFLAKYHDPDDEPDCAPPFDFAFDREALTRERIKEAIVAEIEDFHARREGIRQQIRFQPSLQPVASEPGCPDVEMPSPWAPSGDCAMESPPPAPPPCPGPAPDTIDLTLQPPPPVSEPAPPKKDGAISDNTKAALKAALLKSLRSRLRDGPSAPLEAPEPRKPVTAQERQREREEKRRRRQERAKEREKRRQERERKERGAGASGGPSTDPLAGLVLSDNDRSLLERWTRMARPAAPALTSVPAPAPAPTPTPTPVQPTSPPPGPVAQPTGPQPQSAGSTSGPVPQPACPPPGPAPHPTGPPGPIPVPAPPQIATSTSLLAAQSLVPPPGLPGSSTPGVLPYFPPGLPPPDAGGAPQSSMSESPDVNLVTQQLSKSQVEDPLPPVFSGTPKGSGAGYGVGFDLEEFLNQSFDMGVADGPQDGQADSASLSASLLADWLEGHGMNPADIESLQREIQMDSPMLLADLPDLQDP

[24] = tested on: Aerobactin synthetase IucA (Klebsiella pneumoniae); test: inhibition of K. pneumoniae IucA enzyme – biochemical, Tocris library, absorbance (AID 1345561); settings: purified IucA enzyme assay, absorbance (OD) read-out; stronger effect = lower value; concentration not given here;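 also: 100% = enzyme without compound and 0% = no enzyme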
[25] = measured here: epithelial PC-3E GFP cell survival
[26] = measured here: mesenchymal TEM4-18 mCherry cell survival
[27] = measured here: relative caspase fold change +Dox/-Dox
[28] = measured here: total cells with miR-34 induction, stronger effect = lower value
[29] = measured here: total cells without miR-34 induction

CCC(C)C(=O)O[C@H]1[C@H](O)C2C(CN3CC(C)CCC3[C@@]2(C)O)C2C[C@]34O[C@]5(O)C(OC(=O)C(C)(O)CC)CC[C@@]3(C)C5C(OC(C)=O)[C@@H](OC(C)=O)C4[C@@]21O (stereo partly specified)
inhibition [1]: -14%
score [2]: 1.53
rescue above control [3]: -1.62
cytochrome c release ratio [4]: 0.8
inhibition of aggregation [5]: 60.8%
glutamate uptake change [6]: 12.6%
inclusion score [7]: 2
aggregation suppression score [8]: 1.64
parasite load remaining [9]: 35.5% (inactive)
viability [9]: 65.2%
red/green cell ratio (normalised) [10]: 0.9 (inactive)
normalised cell number [10, 25]: 1.11
normalised cell number [10, 26]: 1
activity remaining [11]: 105% (inactive)

C[C@]12CCC3[C@@H](CC[C@@]45O[C@@H]4C(O)=C(C#N)C[C@]35C)C1CC[C@@H]2O (stereo partly specified)
red/green cell ratio (normalised) [10]: 0.77 (inactive)
normalised cell number [10, 25]: 1.16
normalised cell number [10, 26]: 0.89
fold change ([12]; stronger effect = lower value): 1 (inactive)
fold change [12, 27]: 0.592
cell count [12, 28]: 8890
cell count [12, 29]: 8870

C[N+]1(C)CCOC(O)(c2ccc(-c3ccc(C4(O)C[N+](C)(C)CCO4)cc3)cc2)C1 (stereo unspecified)
fluorescence slope change [13]: 1.8% (inactive)
period change [14]: 0.02 h (inactive)
survival [15]: 3.33 (inactive)
parasite load remaining [9]: 172% (inactive) and 77.5% (inactive)
viability [9]: 105% and 75.6%
inhibition [16]: 3% (inactive)
fluorescence ratio (interference) [17]: 1 (inactive)
red/green cell ratio (normalised) [10]: 0.92 (inactive)
normalised cell number [10, 25]: 1.15
normalised cell number [10, 26]: 1.05
remaining activity [18]: 108% (inactive)
fold change ([12]; stronger effect = lower value): 1.02 (inactive) and 0.872 (inactive)
fold change [12, 27]: 0.804 and 1.21
cell count [12, 28]: 10300 and 8560
cell count [12, 29]: 10200 and 9810
outcome [19]: inactive
z-score ([20]; MELAS cybrid survival, CellTiter-Glo 48 h, stronger effect = higher value): -0.344 (inactive)
z-score ([20]; Rieske KO mouse fibroblast survival, CellTiter-Glo 72 h): -0.223
z-score [21]: 0.135 (inactive)

COC(=O)C(c1ccccc1)C1CCCCN1 (stereo unspecified)
parasite load remaining [9]: 51.8% (inactive)
viability [9]: 106%
red/green cell ratio (normalised) [10]: 0.97 (inactive)
normalised cell number [10, 25]: 1.07
normalised cell number [10, 26]: 1.04
fold change ([12]; stronger effect = lower value): 0.909 (inactive)
fold change [12, 27]: 3.99
cell count [12, 28]: 12600
cell count [12, 29]: 13900
remaining NAD [22]: 10 nM (inactive)
luciferase signal [23]: 44 AU (inactive)

CC(CC(C(N)=O)(c1ccccc1)c1ccccc1)N(C)C (stereo unspecified)
parasite load remaining [9]: 59.7% (inactive)
viability [9]: 166%
red/green cell ratio (normalised) [10]: 0.86 (inactive)
normalised cell number [10, 25]: 1.14
normalised cell number [10, 26]: 0.99
fold change ([12]; stronger effect = lower value): 0.911 (inactive)
fold change [12, 27]: 5.38
cell count [12, 28]: 11900
cell count [12, 29]: 13000
remaining NAD [22]: 10 nM (inactive)
luciferase signal [23]: 172 AU (inactive)

C[N+](C)(C)CC#CCN1CCCC1=O
inhibition [1]: 23.8%
score [2]: 1.29
rescue above control [3]: 8.8
cytochrome c release ratio [4]: 1.02
inhibition of aggregation [5]: 53.5%
glutamate uptake change [6]: 7.8%
inclusion score [7]: 2
aggregation suppression score [8]: 1.08
period change [14]: -0.1 h (inactive)
inhibition [16]: -1% (inactive)
fluorescence ratio (interference) [17]: 1 (inactive)
remaining activity [24]: 124% (inactive)
remaining activity [18]: 112% (inactive)
fold change ([12]; stronger effect = lower value): 1.08 (inactive) and 0.881 (inactive)
fold change [12, 27]: 1.78 and 1.33
cell count [12, 28]: 9690 and 9120
cell count [12, 29]: 8970 and 10300
outcome [19]: inactive
z-score [21]: 0.5 (inactive) and 0.575 (inactive)
